# In all, about 85,000 compounds went through this assay and about 440 (0.52%) showed an effect of 50% or more. The full list was thinned out, with strong results kept by preference.
# Assay: In vitro enzyme assay to detect hydrolysis of chlorophenol red-beta-D-[…] directly proportional to the number of Toxoplasma stably expressing beta-galactosidase
# Assay type: functional, organism-based, Toxoplasma gondii
# Set-up: scale not given: in the data most compounds retested in dose-response had high values
SMILES,Percent Effect (50 µM) [%],Percent Effect (10 µM) [%]
COCC(=O)N1C[C@@H](OCc2ccncc2)[C@@H]2OCCC[C@@H]21.O=C(O)C(F)(F)F,–,64.14
NCCOc1cccc(C(F)(F)F)n1,-9.845,–
CCc1noc(CC)c1CNC(=O)Nc1cccc([S+](C)[O-])c1 (stereo not drawn),–,5.882
CN(C)C(=O)Nc1cc(F)cc(F)c1,57.68,–
CCNc1ncc2c(n1)CN(c1ccc(OC(F)(F)F)cc1)C2=O,–,64.71
CC(=O)Nc1ccccc1CN,-1.882,–
CC(C)c1nc(CN2CCCC3(CCNC3)C2)co1 (stereo not drawn),-11.26,–
CCCC(=O)N1CCN(C(=O)NCC)CC1,54.38,–
CCO[C@@H]1COCC[C@H]1NC(=O)c1cncn1C,0.586,–
COc1ccc(-c2cc(NCCO)nc(N)n2)cc1C,29.21,–
COc1cccc2c1OCC(CNS(C)(=O)=O)C2 (stereo not drawn),14.05,–
CCN1CN=C(NS(=O)(=O)c2ccc(C)cc2)NC1,-65,–
CNC(=O)CN(C)C(=O)Cc1c[nH]c2ccccc12,2.87,–
C[C@@H]1CN(C2CCN(c3ccccc3F)CC2)CC[C@]1(C)O,–,72.85
COc1ccc(C2CCCN2c2ccnc(C)c2Cl)c(OC)c1 (stereo not drawn),–,50.91
CSc1ccc(CN(CCO)Cc2nccn2C)cc1,–,19.56
CC1CCN(C(=O)CN2CC(c3nc(C4CC4)no3)C2)CC1.O=C(O)C(=O)O,–,-17.41
CCNCCCNCc1ccc2c(c1)n(C)c(=O)n2C,0.7261,–
COCCOCCCNC(=O)c1cn2cc(C)nc2s1,5.507,–
Cc1ccccc1C1(O)CCN(Cc2ncc[nH]2)C1 (stereo not drawn),-4.711,–

SMILES,Percent Effect (50 µM) [%],Percent Effect (10 µM) [%]
CC(=O)Nc1ccc(CN2CCCOC(C)C2)cc1 (stereo not drawn),52.96,–
CNCCCNS(=O)(=O)c1ccc(Br)c(C(C)=O)c1,7.594,–
CC(CC(=O)NCCCS(N)(=O)=O)c1cccc(F)c1 (stereo not drawn),3.903,–
NCC(O)c1ccncc1 (stereo not drawn),1.266,–
CCCc1nc2c(c(C)c(C)n2Cc2cccnc2)c(N)c1CC,–,33.67
OCCNc1nccc(-c2c[nH]nc2-c2ccco2)n1,–,54.25
Cc1nc(C2CCCN2CC(=O)NCCc2ccsc2)no1 (stereo not drawn),–,7.324
CCN(Cc1cccc(F)c1)C1CCS(=O)(=O)C1 (stereo not drawn),-4.951,–
CCNc1nc(-c2cccnc2)c(-c2ccnc(NS(C)(=O)=O)n2)s1,–,-26.67
O=C(NCCN1CCOCC1)c1cc(-c2ccccc2Cl)[nH]n1,–,-1.617
O=C(NCC1CCCO1)c1cnn2cccnc12 (stereo not drawn),-4.539,–
COc1ccc(C(=O)Nc2c(C(=O)N(C)C)nn(C)c2C)cc1,–,52.86
O=C(c1ccco1)N1CCC(N2CCCC2)CC1,-19.12,–
Clc1ccccc1C1(c2ccnc(C3CC3)n2)CCNCC1,–,61.01
CN(C)c1nc(N)nc(CN2CCCC2c2cccs2)n1 (stereo not drawn),–,12.16
CC(NC(=O)NCCCN1CCCCCC1=O)c1nncn1C (stereo not drawn),–,20.07
O=C(NC1CCCSC1)N(CCO)C1CC1 (stereo not drawn),98.6,–
Cc1ccc(CN(C)C(=O)Cn2cnnn2)o1,88.2,–
CN(Cc1cc(C#N)cs1)Cc1nccn1C,-7.444,–
Cc1cc(NC(=O)c2ccc(F)cc2)[nH]n1,-8.221,–

SMILES,Percent Effect (50 µM) [%],Percent Effect (10 µM) [%]
Cn1ncc(C(=O)N2CCOCC2)c1Cl,–,29.02
CC(NC(=O)NCCOc1ccc(Cl)cc1)c1nncn1C (stereo not drawn),–,2.548
CCNCCCC1CCNCC1,16.42,–
CC(=O)Nc1ncc(S(=O)(=O)N2CCOCC2)s1,–,-6.42
O=C(CN1CCCCC1)N1CCCCC1,1.789,–
CCOc1ccccc1CNCC1CCN(CC(C)O)CC1 (stereo not drawn),–,-9.723
N#CCCCn1ccccc1=O,-0.4771,–
COC(=O)c1ccc2c(c1)N(C)C(=O)CO2,-4.49,–
CN(C)Cc1nnc(-c2ccccc2)o1,4.493,–
CNc1ncc2c(n1)CN(CCc1ccc(Cl)cc1)C2=O,–,-35.33
Cc1cc(C)n(CC2CN(CC3CCCC3)CCO2)n1 (stereo not drawn),–,-2.525
CCN1CCN(S(=O)(=O)c2cnc(NC(C)=O)s2)CC1,–,-3.243
Nc1nnc(SCc2ccc(Cl)s2)[nH]1,56.64,–
CC(=O)Nc1nc(CC(=O)NCc2ccco2)cs1,-28.1,–
COc1ccnc(N2CC[S+]([O-])CC2)n1,-6.202,–
OC1CCN(c2ccnc(NCCN3CCc4ccccc4C3)n2)C1 (stereo not drawn),–,-7.659
COc1c(C)cnc(CN(C)C2CCN(C3CCOCC3)CC2)c1C,–,16.07
COc1ncccc1CNC(=O)NC1CCS(=O)(=O)C1 (stereo not drawn),-1.32,–

# From ChEMBL document CHEMBL3988442, “University of Dundee, Small-Polar-MMV Screening Library” (2021)
